Pf growth 96h – Primary qHTS for delayed death inhibitors of the malarial parasite plastid, 96 hour incubation; 6.9% of 320,000 active; P. falciparum luciferase reporter growth, 96 h; Potency, µM (top dose mostly 28.7 µM), for inactives: top-dose activity change, negative = inhibition, actives largely listed as inhibitors; active = well fitted inhibition curve with a large enough effect; inconclusive = small, poorly fitted or top-dose-only effect, or another doubt; inactive = no such curve, though single readings can be large or run the other way; also: potency is read from the fitted curve at half-maximal effect; % is scaled to controls: 0 for no effect and ±100 for the full control effect
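Erythrocytes infected with luciferase-expressing P. falciparum were dispensed at 2% hematocrit and 0.05% parasitemia (final), then incubated with compounds 96 hours at 37 C in 5% CO2. Luminescence after detection reagent addition reported growth.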
SARS PLP yeast – qHTS of Yeast-based Assay for SARS-CoV PLP | S. cerevisiae expressing SARS-CoV PLpro, growth rescue | Potency, µM (doses to about 32.9 µM), without a hit: top-dose activity, positive = growth rescue, actives largely listed as activators | 0.19% of 330,000 active; also: potency is read from the fitted curve at half-maximal effect; 0% is about no effect; nearly all actives have a fitted effect of over 55% in size
NS1 function inh – qHTS Assay for Inhibitors of Influenza NS1 Protein Function. AID 2326, 2010. 0.4% of 270,000 active. Potency, µM (doses to about 46.1 µM), for the others: top-dose activity, positive = more growth; also: potency is read from the fitted curve at half-maximal effect; actives are rising curves; nearly all actives have a fitted effect of over 50% in size
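Compounds were scored for reversing the slow growth caused by influenza A NS1 in S. cerevisiae, measured by optical density at 600 nm. Assay medium contained 2% galactose at pH 6.0; NS1-free yeast of the same strain were the positive control.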
Pf growth 48h – Primary qHTS for delayed death inhibitors of the malarial parasite plastid, 48 hour incubation; 5.9% of 310,000 active; Potency, µM (top dose mostly 28.7 µM), inactives show at the highest dose activity change, negative = inhibition, usual class: inhibitors; P. falciparum luciferase growth in erythrocytes, 48 h; AID 504832, 2011; active = well fitted inhibition curve with a large enough effect; inconclusive = small, poorly fitted or top-dose-only effect, or another doubt; inactive = no such curve, though single readings can be large or run the other way; also: potency is read from the fitted curve at half-maximal effect; % is scaled to controls: 0 for no effect and ±100 for the full control effect
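Cell-based growth assay: transgenic P. falciparum expressing firefly luciferase, cultured in red cells within RPMI 1640 containing 0.5% w/v Albumax, 24 mM bicarbonate and gentamycin. A drop in luciferase activity indicates inhibition.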
Shiga inhibitor – A qHTS for Small Molecule Inhibitors of Shiga Toxin | 9.2% of 290,000 active | inhibition, % at 38.7 µM | Vero cells, Shiga toxin protein synthesis inhibition reporter; in the data active = inhibition mostly above about 28%, no sharp cut-off; inactive = mostly below about 43%; also: 0% is about no effect
Cycloheximide cs – Cycloheximide Counterscreen for Small Molecule Inhibitors of Shiga Toxin | cell reporter, cycloheximide protein synthesis inhibition counterscreen | 12% of 300,000 active | max response, %; in the data active = max response mostly above about 13%, no sharp cut-off; inactive = mostly below about 14%; also: read at 38.3 µM for the half of the compounds with a filed dose; 0% is about no effect
Active calls of the source: *; ? = inconclusive; / = not tested or not shown. Sampled rows, rich in hits. Any-hit rate of the full collection: about 21%. Unless noted, calls follow the shape of the full dose curve.

SMILES	Pf growth 96h	SARS PLP yeast	NS1 function inh	Pf growth 48h	Shiga inhibitor	Cycloheximide cs
CCOC(=O)Cn1c(=O)oc2cc(S(=O)(=O)N3CCn4c3nc3ccccc34)ccc21	15µM*	1%	-55%	-11%	7	-2
NC(N)=NCCC[C@H](N)C(=O)NCC(=O)N[C@@H](CC(=O)O)C(=O)N[C@@H](CO)C(=O)O	/	/	/	/	-4	-12
COCCN(C(=O)c1cc2c(s1)CCC2)c1c(N)n(CC(C)C)c(=O)[nH]c1=O	-22%	-1%	/	-8%	/	/
[N-]=[N+]=NC(c1ccccc1)c1nc2ccccc2[nH]c1=O (stereo not given)	4%	0%	?	-16%	28	27*
O=C(CN(Cc1ccc(F)cc1)C(=O)C1CSC(=O)C1)NC1CCCCC1 (stereo not given)	?	-2%	6%	-4%	-6	-1
CC(C)CC(C(=O)NC(C)(C)C)N(Cc1cccs1)C(=O)c1snc(C(N)=O)c1N (stereo not given)	21%	1%	/	-16%	47*	49*
COc1cc(/C=C2/C(=N)N3N=C(CC(=O)N4CCOCC4)SC3=NC2=O)ccc1OC(C)c1ccccc1 (stereo not given)	0%	-6%	15%	5%	-1	10
N=c1n(N)c2ccccc2n1CC(=O)c1ccc(Br)cc1	76%	-4%	5%	73%	/	1
Cc1cc(NCc2ccc3c(c2)OCO3)n2nc(C)nc2n1	0.37µM*	2%	-1%	-4%	16	-2
NC(=O)c1nc[nH]c1C(=O)Nc1cccc(C(F)(F)F)c1	1%	-6%	/	44%	/	/
Cc1cnc(NC(=O)Cc2ccccc2Cl)s1	-19%	-6%	-7%	-9%	17	0
C[C@H]1COC(=O)O1	/	/	/	/	16	-4
COc1ccccc1NC(=O)/C=C\C(=O)O	?	-2%	/	31%	15	11
COc1ccc(OC(=O)Nc2ccccc2)cc1	/	-3%	-13%	33%	98*	32*
Cc1ccc(C2CC(c3cccs3)=NN2C(=O)CCl)cc1 (stereo not given)	1.9µM*	-5%	-48%	13µM*	43*	43*
Cc1ccccc1NC(=O)NCCCN1CCCC1	2.3µM*	-2%	1%	/	-9	-4
NS(=O)(=O)c1ccc(NC(=O)C2CCCO2)cc1 (stereo not given)	/	7%	4%	4%	9	-3
Oc1ccc(/C=N/N2CCCCC2)cc1O	-17%	5%	1%	33%	6	11
CCCN(CCC)c1nc(N)c(C#N)c(CC#N)c1C#N	13µM*	5%	11%	/	3	4
Cc1nc(-c2ccc(S(=O)(=O)N3CCN(C4c5ccccc5-c5ccccc54)CC3)s2)cs1	?	1%	0%	?	94*	30*
O=C(Nc1cccnc1Cl)c1ccc2c(Cl)c3c(nc2c1)CCC3	-9%	-8%	/	241%	44	23*
COc1ccc(N(C)S(=O)(=O)c2cccc(C(=O)NC3CCCC3)c2)cc1	?	0%	/	10µM*	8	5
COCCCNc1oc(-c2ccccc2Cl)nc1C#N	0%	0%	-10%	6%	52	15*
COc1ccc(NC(=O)NCCN2CCCCC2)cc1	5%	0%	-8%	143%	18	-1
O=c1cnc2ccccc2n1Cc1ccccc1C(F)(F)F	-13%	10%	-2%	5%	-3	-4
SMILES	Pf growth 96h	SARS PLP yeast	NS1 function inh	Pf growth 48h	Shiga inhibitor	Cycloheximide cs
COCCCNC(=O)CCc1nc2cccnc2n1Cc1ccccc1	8.3µM*	4%	3%	31%	-11	-5
OC(CNCCC1C=Nc2ccccc21)Cn1c2ccc(Cl)cc2c2cc(Cl)ccc21 (stereo not given)	?	-41%	?	2.6µM*	-26	-11
CCN1CCN(c2nc(-c3ccccc3)nc3ccccc23)CC1	?	-14%	-8%	?	-15	-3
COc1cc2ccccc2c2cc([N+](=O)[O-])oc12	/	/	-26%	/	/	/
CCC1Oc2ccc(C)cc2N(CC(=O)NCc2cc(OC)ccc2OC)C1=O (stereo not given)	35%	-1%	-1%	-11%	11	-2
CCOc1ccc2[nH]c3c(NCCN(CC)CC)ncnc3c2c1	2.1µM*	-5%	0%	2.3µM*	2	-3
CC(C)c1ccccc1NC(=O)C1CN(S(=O)(=O)c2ccccc2)CCN1S(=O)(=O)c1ccccc1 (stereo not given)	?	7%	?	?	-13	-1
COc1ccc(-c2coc3cc(OC4OC(CO)C(O)C(O)C4O)ccc3c2=O)cc1 (stereo not given)	12µM*	0%	1%	30%	47*	37*
Cc1ccc(N(c2ncnc(N)c2[N+](=O)[O-])C2CCCCC2)cc1	28%	3%	20%	22%	-7	-2
Cc1cc(NC(=O)CN(C)CC(=O)Nc2ccc(Cl)cc2)no1	/	-3%	/	/	/	/
COc1ccc(/C=N/n2cnnc2SCc2ccccc2)cc1	10%	-1%	-31%	?	75	-4
O=C(Nc1ccc(F)cc1)Oc1ccc[nH]c1=O	43%	4%	-31%	26%	24*	16*
CCOP(=O)(OCC)c1nc(-c2cccc3ccccc23)oc1NCc1ccc(OC)cc1	13µM*	0%	/	?	1	4
CCc1nc2ccccc2n1CC(O)COCC1CC=CCC1 (stereo not given)	-12%	0%	-2%	-19%	10	-2
C(=Nc1cnc2ccccc2c1)c1ccc2ccccc2n1	/	/	-4%	/	/	/
O=C(CN1CCN(C(=O)c2ccccc2F)CC1)Nc1ccc(Br)cc1	?	-4%	-2%	-4%	-12	-1
C/C(=N\NC(=O)c1nn(C)cc1Br)c1ccc(NC(=O)c2ccncc2)cc1	4.1µM*	5%	6%	1%	105*	59*
COc1ccc(/C(C)=N/N=C(\C)c2ccc(OC)cc2OC)c(OC)c1	-30%	6%	3%	6%	11	-4
COc1ccccc1CCC(=O)N(C)C1CCCN(Cc2ccccc2F)C1 (stereo not given)	10µM*	4%	1%	-2%	7	0
Cc1ncc(CO)c(/C=N/Nc2cccc(Cl)n2)c1O	45%	2%	5%	?	25	21
CC1CCC/C(=N\NS(=O)(=O)c2ccccc2)C1 (stereo not given)	56%	0%	-2%	38%	7	1
COc1ccc([C@H]2[C@H](C(=O)OC(C)(C)C)N3N=Cc4ccccc4C3C23C(=O)c2ccccc2C3=O)c(OC)c1 (stereo not given in full)	1µM*	17%	23%	2.9µM*	45*	18*

Source: PubChem
